Compounds without any hit were thinned out: in the full panel of roughly 83,000, 20% have a hit.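 Single-concentration screen, 48 h exposure, 96-well plates. Endpoint: percent growth. Below 10 = active.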 A number with no mark means an inactive call. Activity calls are given as the source filed them.
test system: HL-60(TB) leukemia; experiment: NCI-60 one-dose screen, 48 h (100 = growth as untreated, 0 = no growth, -100 = all killed); conditions: 10 µM unless noted

Structure (SMILES) | growth
COc1cc(/C=C2\SC(=S)N(/C=C/c3nc4ccccc4[nH]c3=O)C2=O)cc(OC)c1OC | 70%
O=C(Nc1ncc(Cc2ccccc2)s1)c1sc2ccccc2c1Cl | -9.41% (active)
CCNCC(C)(C)O | 102%
CC(Sc1ccccc1)C(=O)O (stereo not given) | 143%
N#Cc1ccc(N2Cc3cc(Cl)ccc3OC3=C2C(=O)N(Cc2ccccc2)C3=O)cc1 | -48.2% (active)
CC[C@]1(O)C[C@@H]2CN(CCc3c([nH]c4ccccc34)[C@@](C(=O)OC)(c3cc4c(cc3OC)N(C)[C@H]3[C@@](O)(C(=O)OC)[C@H](OC(C)=O)[C@]5(CC)C=CCN6CC[C@]43[C@@H]65)C2)C1 | -7.59% (active)
O=C(O)c1cn(C2CC2)c2cc(N3CCN(C(=O)Nc4nc(-c5ccc(Br)cc5)cs4)CC3)c(F)cc2c1=O | -2.62% (active)
CC1=C2[C@@H](CC1)[C@]1(C)O[C@@](C3CC3)(C[C@H]1OC(=O)CO)[C@H]2OC(=O)/C=C/c1ccccc1 | 92.6%
C=C1CC[C@@H]2[C@](C)(COC(C)=O)[C@H](OC(C)=O)CC[C@@]2(C)[C@@H]1CC(Nc1ccc(S(=O)(=O)Nc2ncccn2)cc1)C1=CCOC1=O (stereo not given in full) | -17.2% (active)
O=C(COc1cccc(/C=C2\Oc3ccc4ccccc4c3C2=O)c1)c1ccc([N+](=O)[O-])cc1 | 94.8%
COc1cc(C2C=C(c3ccc(Cl)c(Cl)c3)N=C3SC(C)=CN32)cc(OC)c1OC (stereo not given) | 61.6%
CCCCOc1nc2c(C)cccc2cc1-c1cc(-c2ccc(Cl)cc2)nc(-c2ccc(Cl)cc2)c1 | 98.8%
CC(C)c1ccc(-n2c(=S)[nH]c3sc4c(c3c2=O)CCC(=O)C4)cc1 | 75.4%
N#C/C(=N\Nc1ccc(Cl)cc1)C(=O)Nc1cc(-c2ccccc2)nn1-c1ccccc1 | 27.5%
COc1ccc2c(c1)C(C)Cc1c(Cl)nc(C)nc1N2C (stereo not given) | 11.3%
CCS/C(Nc1ccccc1)=C(\C#N)C(=O)Nc1ccc(OC)cc1 | -15.6% (active)
C[C@@H]1CC[C@H]2[C@@H](C)C(O)O[C@@H]3O[C@]4(C)CC[C@@H]1[C@]32OO4 (stereo not given in full) | -24.4% (active)
Cc1cc2ccccc2nc1-c1ccccc1F | 97.4%
COc1ccc2c(CCCCC(c3ccccc3)c3ccccc3)c3[n+](cc2c1OC)CCc1cc2c(cc1-3)OCO2 | -35.5% (active)
O=C(O)c1ccc2c(c1)C(=O)N(Cc1ccccc1)C2=O | 93.1%

Structure (SMILES) | growth
CC(=O)Nc1nc2c(c(N)c1C#N)C(c1cccc(Cl)c1)C1=C(CCCC1=O)N2c1sc2c(c1C#N)CCCC2 (stereo not given) | 5.89% (active)
COc1ccc(C(=O)C2C(C#N)C(C#N)C3C=Cc4ccccc4N32)cc1 (stereo not given) | -7.91% (active)
O=C1CSC(c2c(F)cccc2Cl)N1NC(=O)C(O)(c1ccccc1)c1ccccc1 (stereo not given) | 98.3%
O=c1[nH]cnc2nc[nH]c12 | 117%
Cc1cnc(C(=O)Nc2nc3ccc(S(=O)(=O)Nc4ccc(C5(C(F)(F)F)CC5)cc4)cc3[nH]2)cn1 | -25.1% (active)
Cn1ccnc1C(=O)/C=C/c1ccc(C(=O)Nc2ccc(Cl)cc2)cc1 | -16.9% (active)
CC1(C)C(N)=Nc2cc(OCCCN3Cc4ccc(OCCc5cn(CC(=O)N6CCC(CCN7CCCC7)CC6)nn5)cc4C3)c(OCC3CC3)cc21 | 97.3%
CCCCSc1ncnc2c1ncn2C1CCCCO1 (stereo not given) | 90.4%
O=C1NN(C(=O)c2ccc(O)cc2)C(c2ccccc2)=N/C1=C\c1cn(-c2ccccc2)nc1-c1ccccc1 | 85.7%
O=C1Nc2c(ccc(Cl)c2Cl)/C1=C/c1ccc(O)cc1 | 76.9%
C/C(=N\NC(=S)N1CC2CCC(CC2)C1)c1ccccn1 | -22.4% (active)
CCOC(=O)C1=C(C)N2C(=NC3=C(CCCC/C3=C\c3ccccc3)C2c2ccccc2)S1 (stereo not given) | 101%
N#CCc1ncc(-c2ccc(C(F)(F)F)cc2)c(NC2CCCCCC2)n1 | -28.4% [100 µM] (active)
CCCC(=O)Oc1ccc(/C(=C(/CC)Cc2ccccc2)c2ccc(OCCN3CCCC3)cc2)cc1 | 89.2%
Cc1cn(C2CC(N=[N+]=[N-])C(COP(=O)(O)OP(=O)(O)OP(=O)(O)O)O2)c(=O)[nH]c1=O (stereo not given) | -96.5% (active)
Cc1ncc(C#N)c(N)n1 | 109%
Cc1ccc(-c2cc3nc(C(Cl)Cl)nc(-c4ccccc4C)n3n2)cc1 | 78.4%
CC1=C(C(=O)OCC2CCN(C(=O)OC(C)(C)C)CC2)[C@H](c2cccc(C#N)c2)C2=C(CC(C)(C)CC2=O)N1 | 27.5%
Cn1cc(-c2csc(-c3cn(C)c4ncccc34)n2)c2ccccc21 | -3.85% (active)
COC(=O)[C@@H](Cc1c[nH]c2ccccc12)NC(=O)/C=C/c1ccccc1 | 0.51% (active)
